Methyltransferases: Primary Screen for Target Class Profiling of Small Molecule Inhibitors of Methyltransferases | calls only at 40 µM | purified enzyme, MTase-Glo SAH luminescence; active compounds read low | 3.9% of 25,000 active; call rule not given here
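Each enzyme was reacted with SAM and its substrate, with compounds tested once at 40 uM; SAH formed was read by MTase-Glo luminescence.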
Each line names hits and unclear results; the compound was inactive in the other large screens; ! = not active in a repeat. Many of the other results were omitted from the sample, so hits are more common in it than they were.

COc1cccc(N2C(=O)NC(=NC3CCCC3)C23CCN(Cc2ccccc2)C3)c1 (stereo not drawn)	none
CCN(CC)c1ncccc1CNC(=O)Nc1cccc(OC)c1	none
COc1cccc(CSc2nnc3n(C)c(=O)c4ccc(C(=O)NC5CCCC5)cc4n23)c1	none
CCCn1c(=O)c2ccccc2n2c(SCc3cccc(OC)c3)nnc12	none
CC1CCCCC1NC(=O)C1(C)Cn2c(cc3occc32)C(=O)N1c1ccc(Cl)cc1 (stereo not drawn)	none
CCOc1ccc(-c2ccc(Cn3c(CC(C)(C)C(=O)O)c(SC(C)(C)C)c4cc(OCc5ccc(C)cn5)ccc43)cc2)cn1	Methyltransferases active
FC(F)(F)c1ccc(CN2CC(N3CCc4ccccc43)C2)cc1	none
CCC(C)C(=O)OC1CC(O)C23C4OCC5(C(O)CC2C1(C)C(O)O4)C3C(=O)C(O)C1(C)C(O)(c2ccoc2)CC2OC251 (stereo not drawn)	Methyltransferases active
CCN(CC)CCCN1C(=O)c2cc3sccc3n2CC1(C)C(=O)NC1CCCCCC1 (stereo not drawn)	none
Cc1cnc(Nc2cccc(CN3CCOCC3)c2)nc1Nc1cccc(S(=O)(=O)NC(C)(C)C)c1	none
CC(C)CNC(=O)c1ccc2c(=O)n(Cc3ccccc3)c3nn(C)c(=O)n3c2c1	none
Cc1ccc(Cn2c(=O)c3ccccc3n3c(CCC(=O)N4CCC(Cc5ccccc5)CC4)nnc23)cc1	none
CCN(CC)CCNC(=O)CCc1nnc2n(Cc3ccccc3)c(=O)c3ccccc3n12	none
CC(C(=O)N1CCc2onc(-c3ccc(F)c(F)c3)c2C1)n1ccnc1 (stereo not drawn)	none
CC(C)Cn1c(=O)c2ccc(C(=O)NC(C)C)cc2n2c(=O)n(Cc3ccccc3F)nc12	none
Cn1c(=O)n(C)c2cc(S(=O)(=O)Nc3ccc(Br)cc3)ccc21	none
COC(=O)c1ncn2c1C(=O)N(c1ccc(C)c(C)c1)C(C)(C(=O)NCCCOC(C)C)C2 (stereo not drawn)	none
CCC[C@H]1CN(Cc2c(C)noc2C)C[C@@H]1NC(=O)C1CCOCC1	none
OC[C@H]1O[C@@H](n2cnc3c(NCc4ccc(O)cc4)ncnc32)[C@H](O)[C@@H]1O	none
CC(=O)N1CC[C@H](c2nc3ccc(C#N)cc3[nH]2)C1	none
Cc1cc(C)cc(-c2cnc3cc(Cl)c(-c4cccc(O)c4)cc3c2OCCCN)c1	Methyltransferases active
c1ccc(N2CCN(CCc3nn[nH]n3)CC2)cc1	none
COc1ccc(N2CCN(S(=O)(=O)c3ccc4c(c3)n(C)c(=O)n4C)CC2)cc1	none
Cc1noc(-c2cccn3c(CNC(=O)Cc4cccc(F)c4)nnc23)n1	none
CC1(C(=O)NC2CCCCCCC2)Cn2c(cc3occc32)C(=O)N1c1ccc(Cl)cc1 (stereo not drawn)	none
CC(C)C(=O)N1CCCCCCNC(=O)[C@@H]2C[C@@H](C(=O)NCCc3c[nH]c4ccccc34)C[C@@H]21	none
O=C(CCc1nnc2n(Cc3ccccc3)c(=O)c3ccccc3n12)N1CCN(c2cccc(Cl)c2)CC1	none
CCC(C)NC(=O)c1ccc2c(=O)n(C)c3nnc(SCC(=O)NCc4ccc(C)cc4)n3c2c1 (stereo not drawn)	none
COc1c2c(c(C)c3c1C(=O)OC3)O[C@@]1(C)C[C@@H](OC(C)=O)[C@]34O[C@](OC)(CC[C@]3(C)[C@H]1C2)OC4(C)C	Methyltransferases active
CC1(C)CC[C@]2(C(=O)O)CC[C@]3(C)C(=CCC4[C@@]5(C)C(=O)C[C@H](O)[C@@](C)(CO)C5CC[C@]43C)[C@@H]2C1 (stereo partly drawn)	none
COc1ccc(Cl)cc1C(=O)N1CC(F)(F)C[C@H]1c1nc(C)no1	none
COc1cccc(CN2C(=O)c3cc(C4CC4)nn3CC2(C)C(=O)NC2CCCCCC2)c1 (stereo not drawn)	none
CC(C)CCn1c(=O)c2ccc(C(=O)NC3CCCC3)cc2n2c(=O)n(Cc3cccc(F)c3)nc12	none
CSc1ccc(CCNC(=O)c2cc3n(n2)CC(C)(C(=O)NC2CCCCC2)N(C)C3=O)cc1 (stereo not drawn)	none
O=C(Nc1nc2ccccc2n1CCc1ccccc1)c1ccccc1	none
C[C@]12CC[C@@H]3c4ccc(OC(=O)c5ccccc5)cc4CC[C@H]3[C@@H]1CC[C@@H]2O	none
CC(C)n1nc(Cc2cccc3ccccc23)c2c(N)ncnc21	Methyltransferases active
C=CCn1c(=O)c2c(nc(-c3ccc(S(=O)(=O)O)cc3)n2C)n(C)c1=O	none
Oc1ccc(CNc2ccccc2F)c2cccnc12	Methyltransferases active
CC1(C)CC[C@]2(C(=O)O[C@@H]3O[C@H](CO)[C@@H](O)[C@H](O)[C@H]3O)CC[C@]3(C)C(=CCC4[C@@]5(C)CC[C@H](O[C@H]6O[C@H](CO)[C@@H](O)[C@H](O[C@@H]7O[C@H](CO)[C@@H](O)[C@H](O)[C@H]7O)[C@H]6O)C(C)(C)C5CC[C@]43C)[C@@H]2C1 (stereo partly drawn)	none
COC1C(=O)N(C2CCN(C(=O)C3CC3)CC2)C12CCOCC2 (stereo not drawn)	none
CCC(C)NC(=O)c1ccc2c(=O)n(C)c3nn(CC(=O)c4ccc(Cl)cc4)c(=O)n3c2c1 (stereo not drawn)	none
O=C(CCc1nc2ccccc2[nH]1)N1CCC(c2nc(CCOCC3CC3)no2)C1 (stereo not drawn)	none
C=C(C(=O)O)C1CC2=C(C)C(=O)CC2C(C)CC1O (stereo not drawn)	none
CCOC(=O)c1cc2n(n1)CC(C)(C(=O)NCc1ccc(Cl)cc1)N(c1ccc(OCC)cc1)C2=O (stereo not drawn)	none
COc1ccc(CNC(=O)CCC2CCCN(C(=O)CCN3CCCCO3)C2)c(OC)c1 (stereo not drawn)	none
CN(C)C(=O)N(C)Cc1ccc(F)cc1	none
C[C@H](Cc1ccc(O)c(O)c1)[C@@H](C)Cc1ccc(O)c(O)c1	Methyltransferases active
C=C1CC2OC(=O)C(=C)C2C(O)/C=C(\C)CCC1O (stereo not drawn)	none
CC(C)n1nc(C#Cc2ccccc2)c2c(N)ncnc21	none
COc1ccccc1CNCCCCCCNCCCCCCCCNCCCCCCNCc1ccccc1OC	Methyltransferases active
O=C(CCc1nnc2n(Cc3ccc(F)cc3)c(=O)c3ccccc3n12)NCCN1CCOCC1	none
CC1(C)CC[C@]2(C(=O)O[C@@H]3O[C@H](CO)[C@@H](O)[C@H](O)[C@H]3O)CC[C@]3(C)C(=CCC4[C@@]5(C)C[C@@H](O)[C@H](O)[C@@](C)(CO)C5[C@H](O)C[C@]43C)C2[C@@H]1O (stereo partly drawn)	Methyltransferases active
COCc1nc(NCCc2nc(-c3ccccn3)no2)c2cnn(C)c2n1	none
COCc1nc(-c2ccc(OC3CN(C(=O)NCc4ccc(OC)cc4)C3)cc2)no1	none
Cc1noc([C@H]2CCN(CC3CC3)C[C@H]2NC(=O)C2CCOCC2)n1	none
Cc1ccc(-c2nnc3n(CCc4ccccc4)c(=O)c4ccccc4n23)cc1	none
COC(=O)c1ccc(=O)c2nc3/c(=C/O)c(O)cc(=O)c3[nH]c12	Methyltransferases active
O=C(Cn1c(=O)n2nc(-c3ccc(F)cc3)nc2c2ccccc21)N1CCN(c2ccccc2F)CC1	none
COc1cc2c(cc1-c1ccc(S(C)(=O)=O)cc1)OCC(C)(C)CC2CO (stereo not drawn)	none
CCO[C@H]1CN(C2CCC(O)(c3ccc4c(c3)OCO4)CC2)C[C@@H]1NC(=O)CNC(=O)c1cccc(C(F)(F)F)c1 (stereo partly drawn)	none
O=C(O)COCCN1CCN([C@H](c2ccccc2)c2ccc(Cl)cc2)CC1	none
CN(C)c1ccc(C(=O)NC[C@H]2O[C@@H](CO)[C@@H](O)[C@H]2N(C)CCc2ccccc2)cc1	none
CCCSc1nc(N[C@@H]2C[C@H]2c2ccc(F)c(F)c2)c2nnn([C@@H]3C[C@H](OCCO)[C@@H](O)[C@H]3O)c2n1	Methyltransferases active
O=C1c2ccccc2C(=O)c2c1cccc2S(=O)(=O)Nc1ccc(Cl)cc1	Methyltransferases active
